According to PubChem BioAssay (EPA / NIEHS):
Active and inactive are the calls of the source. How the source made its calls: active means hit-call score of the fitted dose curve at least 0.9, where 1 is the maximum; inactive means score below 0.9.

experiment: ATG_NRF2_ARE_CIS: Attagene CIS-FACTORIAL HepG2 Assay for human Nuclear Factor Erythroid 2 Related Factor 2 (NFR2) response to Antioxidant Response Elements (ARE) (AID 2282992); settings: HepG2 Attagene ARE/NRF2 reporter, transcription factor activity; actives raise or lower the signal
Experimental: ATG_CIS is a cell-based, multiplexed-readout assay that uses HepG2, a human liver cell line, with measurements taken at 24 hours after chemical dosing in a 24-well plate.ATG_NRF2_ARE_CIS is one of 52 assay component(s) measured or calculated from the ATG_CIS assay. It is designed to make measurements of mRNA induction, a form of inducible reporter, as detected with fluorescence intensity signals by Reverse transcription polymerase chain reaction (RT-PCR) and Capillary electrophoresis technology.Data from the assay component ATG_NRF2_ARE_CIS was analyzed into 1 assay endpoint. This assay endpoint, ATG_NRF2_ARE_CIS, was analyzed with bidirectional fitting relative to DMSO as the negative control and baseline of activity. Using a type of inducible reporter, measures of mRNA for gain or loss-of-signal activity can be used to understand the reporter gene at the transcription factor-level as they relate to the gene NFE2L2. Furthermore, this assay endpoint can be referred to as a primary readout, because this assay has produced multiple assay endpoints where this one serves a reporter gene function. To generalize the intended target to other relatable targets, this assay endpoint is annotated to the dna binding intended target family, where the subfamily is basic leucine zipper.
Human liver HepG2 cells are transiently transfected with multiple reporter transcription units (MRTUs) in 6-well plates using FuGene 6 reagent (Roche; 3 ml FuGene/1 mg DNA). The MRTU constructs are regulated by a cis-regulating element (promoter). […] A major difference between the CIS and TRANS system is that in CIS activities of endogenous TFs are measured, whereas the TRANS assay evaluates changes in activities of exogenous, chimeric NR-Gal4 proteins. […] At the end of 24 hour incubation, total RNA was isolated using TriZol reagent (Invitrogen). The isolated RNA is then reverse-transcribed using oligo(dT) primer and Mo-MLV reverse transcriptase (Invitrogen) with DNAse I (Ambion) treatment for 30 min. The one-tenth of the produced cDNA was amplified by PCR using Taq DNA polymerase (Invitrogen) and two reporter sequence-specific primers. The PCR products were fluorescently labeled by primer extension with 6-arboxyfluorescein (6-FAM) 5'-labeled reporter sequence-specific primer (2 min at 95 C, 20 s at 68 C and 10 min at 72 C) and these products were digested with 5U of HpaI (New England Biolabs) for 2h at 37 C. The fragments were purified using Qiaquick PCR columns (Qiagen), analyzed on an ABI 3130xL genetic analyzer (Applied Biosystems) with peak positions identified by using a set of X-rhodamine (ROX)-labeled MapMarker1000 molecular weight standards (BioVentures). The raw capillary electrophoresis data was processed using Attagraph software (Attagene).

outcome, inactive:
CCCC(C)CCC(C)=O (stereo not given), Cc1ccc(OC(=O)CC(C)C)cc1, CC(C)c1ccc2c(c1)CC[C@H]1[C@](C)(CN)CCC[C@]21C, C[Si](C)(CCCN)O[Si](C)(C)CCCN, CC(=O)[C@@]1(O)CC[C@H]2[C@@H]3C[C@H](C)C4=CC(=O)C=C[C@]4(C)[C@@]3(F)[C@@H](O)C[C@@]21C, CCCCC(CC)COC(=O)c1ccccc1O (stereo not given), O=C(O)Cc1c(Cl)ccc(Cl)c1Cl, NC(=O)c1ccccc1O, Cc1ccc([N+](=O)[O-])cc1S(=O)(=O)O, O=C(O)CC(C(=O)O)C(CC(=O)O)C(=O)O (stereo not given), CCOC(=O)CC, O=CN1CCCCC1, COCc1c(C(C)C)nc(C(C)C)c(/C=C/[C@@H](O)C[C@@H](O)CC(=O)O)c1-c1ccc(F)cc1, CCCc1ccc(OC)cc1, CC(C)CCCC(C)CC=O (stereo not given), COc1cc(NC(=O)CC(C)=O)c(OC)cc1Cl, CC(=O)Nc1ccc2c(c1)Cc1cc(NC(C)=O)ccc1-2, CCc1c(C(=O)O)c(=O)cnn1-c1ccc(Cl)cc1, CC(=O)c1ccc[nH]1, C=C1[C@H]2CC[C@@H]3[C@H]2C(C)(C)CCC[C@]13C, CCOC(=O)NNc1nncc2ccccc12, CC(=O)c1ccc2c(c1)CCCC2, S=C(NC1CCCCC1)NC1CCCCC1, CN(C)CCCN(C)C, CC1(C)O[C@@H]2C[C@H]3[C@@H]4C[C@H](F)C5=CC(=O)C=C[C@]5(C)[C@@]4(F)[C@@H](O)C[C@]3(C)[C@]2(C(=O)CO)O1, CCN(CCO)c1cccc(C)c1, COc1cc(C)ccc1C(C)C, CC(=O)Oc1ccc(C(C)=O)cc1, O=C1CCCCCCCCCCC(=O)OCCO1, CC[C@H]1OC(=O)[C@H](C)[C@@H](O[C@H]2C[C@@](C)(OC)[C@@H](O)[C@H](C)O2)[C@H](C)[C@@H](O[C@@H]2O[C@H](C)C[C@H](N(C)C)[C@H]2O)[C@](C)(O)C[C@@H](C)C(=NOCOCCOC)[C@H](C)[C@@H](O)[C@]1(C)O, COC(=O)c1ccccc1OC, O=Cc1ccc(CO)o1

AC50, active:
O=S(=O)(Oc1ccc(Cl)cc1Cl)c1ccccc1 11.5 µM, O=C1c2cccc(O)c2C(=O)c2c(O)cc(CO)cc21 6.09 µM, [Cl][In]([Cl])[Cl] 17.6 µM, c1cc(C(c2ccc(OCC3CO3)cc2)C(c2ccc(OCC3CO3)cc2)c2ccc(OCC3CO3)cc2)ccc1OCC1CO1 (stereo not given) 21.1 µM, CCCCCCCC/C=C\CCCCCCCC(=O)OCCO 40.8 µM, CC(C)=CCC/C(C)=C\C#N 26.5 µM, O=C1Nc2ccccc2C1(c1ccc(O)cc1)c1ccc(O)cc1 178 µM, Cc1oncc1C(=O)Nc1ccc(C(F)(F)F)cc1 100 µM
